Some test systems named below: DU-145 prostate; K-562 leukemia; MALME-3M melanoma; MDA-MB-231 breast; RXF 393 renal; SF-268 CNS; SF-295 CNS; SF-539 CNS; UACC-257 melanoma; M14 melanoma.
Common to all, as to experiment: NCI-60 one-dose screen, 48 h (100 = growth as untreated, 0 = no growth, -100 = all killed)
Holding throughout (settings): 10 µM unless noted

From PubChem BioAssay (NCI) come the findings set out here.

Where “and” joins values, the source holds several entries; their conditions need not be identical. Equal values may be shown once. Compounds without any hit were thinned out: in the full panel of roughly 83,000, 20% have a hit.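 Growth was measured after 48 h exposure to one concentration of compound in 96-well plates. Values under 10 count as active.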 Calls of active or inactive are those of the source.

On to `COc1cc(-c2[nH]ncc2Nc2ccc(Cl)cc2)cc(OC)c1OC`, for which the growth with DU-145 prostate is 102% (inactive); in the assay with K-562 leukemia, 47.2% (inactive); with MALME-3M melanoma, 69.4% (inactive); in the assay on MDA-MB-231 breast it was 62.6% (inactive); in the assay with RXF 393 renal it was 89.4% (inactive); with SF-268 CNS, 84.5% (inactive). Also, the growth is 42.7% (inactive) in the assay with SF-295 CNS, 70.1% (inactive) in the assay with SF-539 CNS, 64.6% (inactive) with UACC-257 melanoma and 71.3% (inactive) in the assay on M14 melanoma.

Regarding `COC1/C=C/OC2(C)Oc3c(C)c(O)c4c(O)c(c(C=NOC(c5ccccc5)c5ccccc5)c(O)c4c3C2=O)NC(=O)/C(C)=C/C=C/C(C)C(O)C(C)C(O)C(C)C(OC(C)=O)C1C` (stereo not given), the growth was 37.9% (inactive) with DU-145 prostate; 17.1% (inactive) in the assay on K-562 leukemia; 23.5% (inactive) in the assay on MALME-3M melanoma; 8.78% (active) with MDA-MB-231 breast; -3.93% (active) with RXF 393 renal; 44.2% (inactive) in the assay on SF-268 CNS. For the same compound, the growth is 1.59% (active) with SF-295 CNS, 31.3% (inactive) in the assay with SF-539 CNS, 12.2% (inactive) in the assay with UACC-257 melanoma and 23.2% (inactive) with M14 melanoma.

Regarding `Nc1nc(Cl)nc2c1ncn2C1OC(CO)C(O)C1O` (stereo not given), the growth with DU-145 prostate is 64.8% (inactive) and 44.9% (inactive); with K-562 leukemia, 67% (inactive); with MALME-3M melanoma, 74.7% (inactive) and 76.4% (inactive); in the assay on MDA-MB-231 breast, 71.1% (inactive) and 90.7% (inactive); in the assay with RXF 393 renal, 123% (inactive) and 118% (inactive); in the assay with SF-268 CNS it was 57.6% (inactive) and 63.4% (inactive). In addition, the growth in the assay on SF-295 CNS was 102% (inactive) and 103% (inactive); in the assay with SF-539 CNS, 91.7% (inactive) and 111% (inactive); in the assay with UACC-257 melanoma, 99.1% (inactive) and 85.9% (inactive); in the assay with M14 melanoma, -14% (active) and 4.59% (active).

Turning to `COc1cc(CNC(=O)CCCC/C=C/C(C)C)ccc1O`, the growth in the assay on DU-145 prostate was 112% (inactive) and 120% (inactive); in the assay on K-562 leukemia, 84.1% (inactive) and 93.3% (inactive); in the assay on MALME-3M melanoma it was 154% (inactive) and 95.6% (inactive); in the assay on MDA-MB-231 breast, 85.1% (inactive) and 83.3% (inactive); in the assay with RXF 393 renal it was -46.1% (active) and 98.6% (inactive); in the assay with SF-268 CNS, 84.9% (inactive) and 91.6% (inactive). Besides, the growth was 128% (inactive) and 107% (inactive) with SF-295 CNS; 95.6% (inactive) and 90.7% (inactive) in the assay on SF-539 CNS; 119% (inactive) and 112% (inactive) in the assay with UACC-257 melanoma; 117% (inactive) and 99.5% (inactive) with M14 melanoma.

With `Cc1ccc(-c2nc([P+](c3ccccc3)(c3ccccc3)c3ccccc3)c(Nc3ccccc3)o2)cc1`, the growth in the assay on DU-145 prostate is 13.2% (inactive); in the assay with K-562 leukemia, 0.731% (active); in the assay with MALME-3M melanoma, -44.1% (active); with MDA-MB-231 breast, -36.5% (active); in the assay on RXF 393 renal, -31.7% (active); in the assay with SF-268 CNS it was 10.6% (inactive). In addition, the growth with SF-295 CNS is -21% (active); with SF-539 CNS, -76.6% (active); in the assay on UACC-257 melanoma it was -13.5% (active); in the assay with M14 melanoma, -40.4% (active).

For the compound `C=C1C(=O)O[C@@H]2[C@H]3[C@H](COC(C)=O)[C@@H](OC(C)=O)C[C@H]3C(=C)[C@@H](O)C[C@@H]12`, the growth in the assay on DU-145 prostate is 76.5% (inactive); in the assay with K-562 leukemia it was 86.8% (inactive); in the assay on MALME-3M melanoma, 88.9% (inactive); in the assay on MDA-MB-231 breast, 99% (inactive); in the assay with RXF 393 renal it was 99.5% (inactive); in the assay with SF-268 CNS it was 96.5% (inactive). The growth with SF-295 CNS is 103% (inactive); with SF-539 CNS it was 103% (inactive); in the assay on UACC-257 melanoma, 83.3% (inactive); in the assay on M14 melanoma, 87.6% (inactive).

Consider `COC(=O)c1[nH]nc(OC)c1C1(C(C#N)c2nc3ccccc3s2)CCCc2ccccc21` (stereo not given), for which the growth is 108% (inactive) in the assay on DU-145 prostate; 92.4% (inactive) with K-562 leukemia; 101% (inactive) with MALME-3M melanoma; 79.9% (inactive) in the assay on MDA-MB-231 breast; 117% (inactive) with RXF 393 renal; 101% (inactive) with SF-268 CNS. Moreover, the growth with SF-295 CNS was 97.5% (inactive); with SF-539 CNS, 106% (inactive); in the assay on UACC-257 melanoma, 101% (inactive); in the assay on M14 melanoma, 95.2% (inactive).

`CC(=NCc1ccccc1)c1ccc(O)cc1O`: the growth in the assay on DU-145 prostate was 112% (inactive); with K-562 leukemia, 96.6% (inactive); in the assay with MALME-3M melanoma, 93.8% (inactive); in the assay with MDA-MB-231 breast, 96.9% (inactive); in the assay on RXF 393 renal it was 122% (inactive); in the assay with SF-268 CNS, 101% (inactive). For the same compound, the growth was 123% (inactive) in the assay with SF-295 CNS, 97.8% (inactive) in the assay with SF-539 CNS, 88.1% (inactive) in the assay on UACC-257 melanoma and 104% (inactive) with M14 melanoma.

Take `CCOc1ccccc1NC(=O)c1cc2ccccc2cc1O`: the growth with DU-145 prostate was 78.5% (inactive); in the assay on K-562 leukemia, 22.8% (inactive); in the assay on MALME-3M melanoma, 49.8% (inactive); with MDA-MB-231 breast, 54.9% (inactive); with RXF 393 renal it was 63.2% (inactive); in the assay with SF-268 CNS, 80.6% (inactive). Besides, the growth in the assay with SF-295 CNS is 106% (inactive); in the assay on SF-539 CNS it was 84.6% (inactive); with UACC-257 melanoma, 54.2% (inactive); in the assay with M14 melanoma it was 64.6% (inactive).

`C=C(CN1CC=CCC1)[C@@H]1CC[C@]2(COC(C)=O)CC[C@]3(C)[C@H](CC[C@@H]4[C@@]5(C)CC[C@H](O)C(C)(C)[C@@H]5CC[C@]43C)[C@@H]12`: the growth is 102% (inactive) in the assay with DU-145 prostate; 91.7% (inactive) with K-562 leukemia; 113% (inactive) in the assay with MALME-3M melanoma; 112% (inactive) in the assay with MDA-MB-231 breast; 109% (inactive) with RXF 393 renal; 106% (inactive) with SF-268 CNS. In addition, the growth with SF-295 CNS was 105% (inactive); with SF-539 CNS it was 96.8% (inactive); with UACC-257 melanoma it was 99.4% (inactive); in the assay with M14 melanoma it was 97.4% (inactive).

Take `Nc1nc2ccccc2c2c(=O)c3ccc(Cl)cc3sc12`: the growth is 97.5% (inactive) in the assay with DU-145 prostate; 90.7% (inactive) in the assay with K-562 leukemia; 107% (inactive) in the assay on MALME-3M melanoma; 91% (inactive) in the assay with MDA-MB-231 breast; 111% (inactive) in the assay on RXF 393 renal; 95.2% (inactive) in the assay on SF-268 CNS. Also, the growth with SF-295 CNS was 101% (inactive); in the assay on SF-539 CNS, 106% (inactive); in the assay on UACC-257 melanoma, 105% (inactive); in the assay on M14 melanoma it was 94.5% (inactive).
